# Screening data: PubChem BioAssay, National Center for Advancing Translational Sciences (NCATS)
# Shown are actives, neighbours in structure and some others; about 2.9% of the full set was active somewhere.
# IP6K1 inhibitor: Primary qHTS assay for small molecule inhibitors of Inositol hexaphosphate kinase 1 (IP6K1); Inositol hexakisphosphate kinase 1 (Homo sapiens), Q92551; IP6K1 kinase, ADP-Glo luminescence, 2 h; stronger effect = lower value; activity change, % (series mostly up to about 58 µM); 140,000 compounds, 0.81% hits; in the data active means activity change below about -25%
# Target sequence (Q92551 whole entry, looked up): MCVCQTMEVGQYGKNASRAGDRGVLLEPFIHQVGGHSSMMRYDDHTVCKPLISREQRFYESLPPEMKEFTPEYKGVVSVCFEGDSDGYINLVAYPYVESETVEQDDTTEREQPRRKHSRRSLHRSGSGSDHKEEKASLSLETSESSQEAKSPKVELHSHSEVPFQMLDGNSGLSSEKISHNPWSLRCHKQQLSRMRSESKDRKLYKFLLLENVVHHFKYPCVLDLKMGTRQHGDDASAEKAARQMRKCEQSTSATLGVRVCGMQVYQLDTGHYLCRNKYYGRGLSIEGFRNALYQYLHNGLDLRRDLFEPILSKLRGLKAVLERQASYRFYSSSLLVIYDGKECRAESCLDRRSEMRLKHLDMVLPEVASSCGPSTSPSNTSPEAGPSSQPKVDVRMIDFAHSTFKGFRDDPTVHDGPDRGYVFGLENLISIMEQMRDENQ
#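 ADP-Glo luminescence measures ADP made by human IP6K1 during a 2 h RT reaction with ATP/IP6 (mix at 1.3 mM/130 uM); top library doses 57.5 and 19.1 uM final.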
# KDM5B inh: Primary screen for KDM5B Histone Demethylases FDH-coupled qHTS; Lysine-specific demethylase 5B (Homo sapiens), Q9UGL1; KDM5B demethylase, FDH-coupled NADH fluorescence (FDH is formaldehyde dehydrogenase); Potency, µM (top dose mostly 57.7 µM), usual class: inhibitors; 220,000 compounds, 2.6% hits; AID 1347165, 2019; further: nearly all actives have a fitted effect of over 70% in size
#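 Inhibition is measured as reduced NADH fluorescence generation from FDH coupling to formaldehyde release. Truncated KDM5BΔAP at 200 nM final acts on H3K4me3 peptide (12.5 µM in substrate mix) in pH 7.5 HEPES buffer with Tween-20, 30 min, room temperature.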
# HEK293 viab: GF-AFC viability counterscreen for inhibitors of alpha-synuclein gene (SNCA) expression; HEK-293-SNCA-luc viability, GF-AFC fluorescence, 24 h; Potency, µM (top dose mostly 57.1 µM), most hits filed as cytotoxic; 150,000 compounds, 0.12% hits; further: nearly all actives have a fitted effect of over 30% in size
#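 HEK-293-SNCA-luc cells (1500/well) plated 24 h, then exposed 24 h to a dilution series; GF-AFC added 30 min at 37C, fluorescence 405/540 nm; normalised to medium-only and DMSO wells, Hill fit.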
# SNCA expr inhib: Primary qHTS assay for inhibitors of alpha-synuclein gene (SNCA) expression; HEK-293 SNCA-luciferase knock-in, luminescence, 24 h; Potency, µM (titrated, usually from 57.2 µM), most hits filed as inhibitors; 140,000 compounds, 0.17% hits; further: nearly all actives have a fitted effect of over 45% in size
# IP6K1 conf: Confirmatory qHTS assay for small molecule inhibitors of Inositol hexaphosphate kinase 1 (IP6K1); shares compounds with IP6K1 inhibitor; recombinant IP6K1 kinase, ADP-Glo luminescence, 2 h; Potency, µM (highest dose often 49 µM), most hits filed as inhibitors; 1,200 compounds, 13% hits; AID 1645852, 2021; further: nearly all actives have a fitted effect of over 65% in size
# Hits are given with their value; 0 = inactive; ? = inconclusive; - = no result given. Unless noted, the call rests on the fitted dose curve; in most records, active means well fitted curve in the direction sought with a large enough effect; inconclusive means small, poorly fitted or top-dose-only effect, or another doubt; inactive means no such curve, though single readings can be large; an effect the other way counts as inactive or inconclusive.
SMILES,IP6K1 inhibitor,KDM5B inh,HEK293 viab,SNCA expr inhib,IP6K1 conf
COc1ccccc1-c1nc(-c2c(C)noc2C)cc2[nH]c(C)cc12,0,0,0,0,-
C/C=C(\C)C(=O)O[C@H]1[C@@H](O[C@]2(COC(=O)CC(C)C)O[C@H](COC(=O)C(C)C)[C@@H](OC(C)=O)[C@@H]2O)O[C@H](COC(C)=O)[C@@H](O)[C@@H]1O,-38,-,0,-,?
COCCN(C)C(=O)c1ccc2c(c1)NC(C)(CCCCc1ccccc1)CO2 (centres undefined),0,0,0,0,-
CC(C)C(=O)c1cc2c(cc1NC(=O)c1ccccc1F)OCCO2,-28,?,0,0,0
COc1ccc(Cc2nc3nccc(-c4ccccc4)n3n2)cc1,0,0,0,0,-
COC(=O)CC1=C(C)C(=O)CC2C(C)(C)CCC[C@]12C (some centres undefined),-,0,-,-,-
CCc1ccccc1NC(=O)C1c2ccccc2C(=O)N(CCOC)C12CCCC2 (centres undefined),0,0,0,0,-
Cc1cc(C)c2oc(-c3ccc(C)c(NC(=O)/C=C/c4ccco4)c3)nc2c1,-36,?,0,0,?
COc1ccc(-c2cc(C(=O)Oc3cccc(C)c3)c3cc(C)ccc3n2)cc1,-30,?,0,0,0
COc1cc(F)ccc1-c1cc(C(=O)NCc2c(C)cc(C)[nH]c2=O)c2c(c1)N(C(C)C)CCO2,-27,32µM,0,0,0
COc1ccccc1NC(=O)CN1C(=O)CSc2ccc(S(=O)(=O)N3CCCC3)cc21,0,0,0,0,-
Cc1cc(C)n2nc(C(=O)OC(C)C(=O)c3c[nH]c4ccccc34)nc2n1 (centres undefined),-,0,-,-,-
CCOC(=O)c1cc2c(=O)n3ccccc3nc2n(Cc2ccco2)c1=NC(=O)c1cccc(C)c1,-36,?,?,0,?
O=Nc1c(-c2c(O)[nH]c3ccccc23)[nH]c2ccccc12,-,-,?,0,0
Fc1ccc(-c2nc(-c3cccs3)c(-c3cccs3)[nH]2)cc1,0,?,0,0,-
CCOc1ccc(-c2nnc(SCC(=O)NCCc3ccccc3)nc2-c2ccc(OCC)c(OC)c2)cc1OC,0,?,0,0,-
CCCNC(=O)N1CCc2c(sc3ncnc(N4CCN(C)CC4)c23)C1,0,28.2µM,0,0,-
Cc1ccc2c(c1)C(=O)C(=O)N2Cc1ccc(OC(C)C)cc1,-38,0,?,?,0
Cc1ccc(S(=O)(=O)c2cnc(SCC(=O)Nc3ccc4c(c3)OCCO4)[nH]c2=O)cc1,-30,0,0,0,?
O=C(Cn1cc(S(=O)(=O)Cc2cccc(Cl)c2)c2ccccc21)Nc1ccc(F)c(Cl)c1,-37,0,0,0,0
CC1CCCC(C)N1C(=O)CSc1nc2cc(Cl)ccc2s1 (centres undefined),-,0,-,-,-
CCCc1nc(C(=O)N2C[C@H](c3cccc(OC)c3)[C@@H](N)C2)cs1,-26,?,0,0,0
COc1cccc(CNC(=O)c2cc3c(N4CCCC4)nc(C)cn3n2)c1,0,0,0,0,-
O=C1N(Cc2ccc(F)cc2)C[C@H]2CN(Cc3ccccn3)CCN12,-32,?,0,0,?
O=C(Nc1ccccc1)N[C@H]1CO[C@H]2[C@@H]1OC[C@@H]2Nc1nccc(-c2cccs2)n1,0,?,0,0,-
SMILES,IP6K1 inhibitor,KDM5B inh,HEK293 viab,SNCA expr inhib,IP6K1 conf
Cc1ccc(C(=O)Nc2ccc(S(=O)(=O)O)c3cc(S(=O)(=O)O)cc(S(=O)(=O)O)c23)cc1NC(=O)c1cccc(NC(=O)Nc2cccc(C(=O)Nc3cc(C(=O)Nc4ccc(S(=O)(=O)O)c5cc(S(=O)(=O)O)cc(S(=O)(=O)O)c45)ccc3C)c2)c1,-95,-,?,0,3.3µM
COCCNC(=O)c1cc(-c2ccc(OC)cc2)nc2onc(C3CCCN3)c12 (centres undefined),0,?,0,0,-
CCC(C(=O)N1CCN(c2cc(Cl)ccc2C)CC1)n1nc(C)n2c(cc3occc32)c1=O (centres undefined),-26,?,0,0,0
C=CCOc1cc(C)c2c(c1C)[C@H](O)C([C@H](C)C(=O)NCCOC)CC2 (some centres undefined),0,0,0,0,-
O=c1cc(C2=CCOCC2)oc2c(-c3cccc4[nH]ccc34)nccc12,-25,?,?,0,?
Cc1ccc(NC(=O)Cn2ncn3c(cc4ccccc43)c2=O)cc1C,-28,?,0,0,0
Cc1cnc(Nc2ccc(CN3CCOCC3)cc2)nc1Nc1cccc(S(=O)(=O)NC(C)(C)C)c1,0,-,?,0,0
NC(=O)Cc1c[nH]c2ncc(-c3cccc(F)c3)cc12,-35,32µM,0,0,?
COc1cccc(CN2CCCCCCNC(=O)[C@@H]3CCC[C@@H]32)c1,0,?,0,0,-
Cc1[nH]c(C=C2C(=O)Nc3ccc(S(=O)(=O)Cc4c(Cl)cccc4Cl)cc32)c(C)c1C(=O)N1CCC[C@H]1CN1CCCC1,-,-,0,?,0
Cc1noc(-c2ccc(OC3CN(C(=O)c4cc(F)ccc4F)C3)cc2)n1,0,0,0,0,-
O=C1COc2ccc(Nc3ccc(Cl)cc3)nc2CN1Cc1nc2ccccc2s1,0,35µM,32µM,?,-
CC1(C(=O)NC2COC2)CN(Cc2ccccc2)Cc2ccc(Nc3ccccc3)nc21 (centres undefined),0,35.5µM,0,0,-
Cc1nc2scc(CC(=O)N3CCOCC3)n2c(=O)c1-c1cc(C)n(-c2ccc(F)cc2)n1,0,?,0,0,-
CC(c1ccc(-c2cc(N)ncn2)cc1)N1CCCCC1 (centres undefined),0,?,0,0,0
CCOCCNc1ncnc2c1CN(C1CCCNCC1)C(=O)CN2C (centres undefined),-28,?,0,0,0
CCC[C@H](NC(=O)C(C#N)=Cc1cccc(Br)n1)c1ccccc1,-,-,?,?,?
COc1cc2ncnc(Nc3cc(Br)c(O)c(Br)c3)c2cc1OC,0,-,0,0,?
Cc1ccc(S(=O)(=O)N2CCc3nc4cc[nH]n4c(=O)c3C2)cc1C,0,25.1µM,0,0,-
Cc1cccc(NC(=O)CN(C)C(=O)c2cccc(S(=O)(=O)NCC3CCCO3)c2)c1C (centres undefined),-,0,-,-,-
Cc1cc(-c2cnc3[nH]cc(CC(N)=O)c3c2)ccn1,0,0,0,0,-
CN(C)C[C@@H]1CN(c2ncccn2)C[C@H]1NC(=O)COc1ccc(F)cc1,0,?,0,0,-
O=C(Nc1cccc(Br)c1)c1cc(-c2ccc3c(c2)OCCO3)on1,0,?,0,?,-
CCCCOc1ccc(S(=O)(=O)n2nc(C)c(S(=O)(=O)N3CCC(C)CC3)c2C)cc1,-26,?,0,0,0
CC(C)(C)c1nc2c3cc[nH]c(=O)c3c3cc(F)ccc3c2[nH]1,-,-,0,0,0
COc1ccc(NC(=O)c2ccc3c(c2)NC(C)(COc2ccccc2)CO3)cc1OC (centres undefined),0,31.6µM,0,0,-
